A short description of experiment [1]: antimalarial activity against Dd2 strain (AID 2302;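 active = growth inhibition above 50% at the single 2 µM test dose, taken to imply half-maximal potency below 2 µM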;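 note: 0% = DMSO untreated growth and 100% = chloroquine plus artemisinin killed control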). The note with it: P. falciparum Dd2 in RBCs, LDH growth readout, 72 h; at 2 µM; hits give high values.
Experiment [2] can be described thus: HepG2 cytotoxicity, primary screen, cytotoxicity control for P. falciparum antimalarial project, cell-based, ATP luminescence (AID 2303;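 active = inhibition above 50%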;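 note: 0% = DMSO wells and 100% = digitonin-killed cells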). The settings on record: HepG2 viability, 24-48 h, at 10 µM, hits give high values.
Experiment [3] deals with L-lactate dehydrogenase (Plasmodium falciparum (isolate CDC / Honduras)) (UniProt Q27743). The experiment is described as follows: PfLDH activity inhibition – cell lysate, 3D7 strain, counter-screen for P. falciparum growth inhibition project (AID 2304).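 Note: 0% = vehicle and 100% = reference inhibitor.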 The note with it: P. falciparum 3D7 crude extract, LDH APAD/NBT absorbance; at 2 µM; hits give high values.
Chain of L-lactate dehydrogenase (Plasmodium falciparum (isolate CDC / Honduras)) (Q27743 whole entry, looked up): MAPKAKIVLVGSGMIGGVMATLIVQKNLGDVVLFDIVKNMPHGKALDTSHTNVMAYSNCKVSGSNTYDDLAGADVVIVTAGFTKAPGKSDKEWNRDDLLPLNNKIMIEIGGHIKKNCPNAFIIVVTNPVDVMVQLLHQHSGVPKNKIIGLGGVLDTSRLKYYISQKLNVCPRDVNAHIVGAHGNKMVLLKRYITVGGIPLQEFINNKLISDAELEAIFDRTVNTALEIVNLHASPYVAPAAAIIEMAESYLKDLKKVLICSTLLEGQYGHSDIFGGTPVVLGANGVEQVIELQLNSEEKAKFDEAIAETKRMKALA
The nature of experiment [4]: inhibition of 3D7 malaria parasite growth – strain 3D7 (AID 2306).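 Note: 0% = DMSO wells and 100% = chloroquine plus artemisinin control wells.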 The note with it: P. falciparum 3D7 erythrocytic growth, LDH absorbance, 72 h; at 2 µM; hits give high values.
The target in experiment [5] is Calcium-dependent protein kinase 1 (Plasmodium falciparum (isolate 3D7)) (UniProt P62344). Nature of the experiment: PfCDPK1 kinase inhibitors, biochemical, TCAMS library (AID 1159585; cut-off not given, nearly all actives have IC50 up to about 0.98 µM;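 note: inhibitors leave more ATP so luminescence rises with inhibition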). The settings on record: recombinant PfCDPK1, Kinase-Glo ATP depletion luminescence.
Chain of Calcium-dependent protein kinase 1 (Plasmodium falciparum (isolate 3D7)) (P62344 whole entry, looked up): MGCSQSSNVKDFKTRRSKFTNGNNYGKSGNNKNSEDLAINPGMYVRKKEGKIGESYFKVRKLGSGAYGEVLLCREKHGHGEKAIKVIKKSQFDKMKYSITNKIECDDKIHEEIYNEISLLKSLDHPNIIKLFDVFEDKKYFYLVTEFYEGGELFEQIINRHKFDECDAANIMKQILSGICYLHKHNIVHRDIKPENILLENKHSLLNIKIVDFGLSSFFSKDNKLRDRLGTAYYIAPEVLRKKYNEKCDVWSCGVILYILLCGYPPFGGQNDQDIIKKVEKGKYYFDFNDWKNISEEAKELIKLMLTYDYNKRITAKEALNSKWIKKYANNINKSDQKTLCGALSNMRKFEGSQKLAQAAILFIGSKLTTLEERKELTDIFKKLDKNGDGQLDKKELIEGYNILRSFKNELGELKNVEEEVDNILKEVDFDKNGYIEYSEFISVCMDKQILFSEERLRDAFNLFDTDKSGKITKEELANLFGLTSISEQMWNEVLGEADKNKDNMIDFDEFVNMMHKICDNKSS
Experiment [6] addresses Plasmodium falciparum protein kinase 6 (PK6, PF3D7_1337100) (UniProt Q8IDW1). The experiment is described as follows: PfPK6 kinase inhibitors, biochemical, TCAMS library (AID 1159586). The settings on record: recombinant PfPK6, Kinase-Glo ATP depletion luminescence.
Experiment [7] has as its target Protein kinase 7 (PK7), Plasmodium falciparum 3D7 (PF3D7_0213400) (UniProt Q7YTF7). Nature of the experiment: inhibition of Plasmodium PK7 catalytic activity – biochemical, TCAMS antimalarial set, Kinase-Glo luminescence (AID 1159587). The settings on record: recombinant PfPK7, Kinase-Glo ATP depletion luminescence.
Experiment [8] deals with Calcium-dependent protein kinase 4 (Plasmodium falciparum (isolate 3D7)) (UniProt Q8IBS5). Nature of the experiment: PfCDPK4 kinase inhibitors, biochemical, TCAMS library (AID 1159588; cut-off not given, nearly all actives have IC50 up to about 0.91 µM). The note with it: recombinant PfCDPK4, Kinase-Glo ATP depletion luminescence.
Chain of Calcium-dependent protein kinase 4 (Plasmodium falciparum (isolate 3D7)) (Q8IBS5 whole entry, looked up): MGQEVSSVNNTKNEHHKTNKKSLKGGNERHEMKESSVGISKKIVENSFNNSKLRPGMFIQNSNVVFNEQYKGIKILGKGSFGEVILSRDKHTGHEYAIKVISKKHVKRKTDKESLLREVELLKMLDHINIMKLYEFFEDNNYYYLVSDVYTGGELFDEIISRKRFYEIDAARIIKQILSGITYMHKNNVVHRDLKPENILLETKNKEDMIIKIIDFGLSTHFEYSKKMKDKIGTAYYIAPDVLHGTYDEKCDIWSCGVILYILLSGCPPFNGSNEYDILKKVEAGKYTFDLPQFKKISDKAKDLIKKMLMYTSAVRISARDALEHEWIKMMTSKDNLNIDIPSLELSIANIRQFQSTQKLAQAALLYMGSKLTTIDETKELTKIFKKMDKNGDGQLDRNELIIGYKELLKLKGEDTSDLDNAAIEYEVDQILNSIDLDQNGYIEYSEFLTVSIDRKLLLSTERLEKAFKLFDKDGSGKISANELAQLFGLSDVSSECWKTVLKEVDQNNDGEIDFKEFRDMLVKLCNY

Molecules are shown by their SMILES. Values without a mark were called inactive. For some of these results: Results with a measured potency or affinity are listed apart. Calls of active or inactive are those of the source. Unless noted, the rule behind the calls is not given here.

Chain of Protein kinase 7 (PK7), Plasmodium falciparum 3D7 (PF3D7_0213400) (Q7YTF7 1-343): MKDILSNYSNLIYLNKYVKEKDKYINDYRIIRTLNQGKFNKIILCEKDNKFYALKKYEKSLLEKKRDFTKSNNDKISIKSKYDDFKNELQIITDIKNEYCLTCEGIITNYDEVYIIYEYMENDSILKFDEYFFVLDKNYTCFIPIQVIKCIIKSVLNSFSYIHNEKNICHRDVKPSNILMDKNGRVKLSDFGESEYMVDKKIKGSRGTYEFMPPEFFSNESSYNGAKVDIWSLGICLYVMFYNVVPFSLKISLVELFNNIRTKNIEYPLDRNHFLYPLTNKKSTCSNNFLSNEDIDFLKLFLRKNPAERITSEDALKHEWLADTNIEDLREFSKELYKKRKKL
Chain of Plasmodium falciparum protein kinase 6 (PK6, PF3D7_1337100) (Q8IDW1 1-305): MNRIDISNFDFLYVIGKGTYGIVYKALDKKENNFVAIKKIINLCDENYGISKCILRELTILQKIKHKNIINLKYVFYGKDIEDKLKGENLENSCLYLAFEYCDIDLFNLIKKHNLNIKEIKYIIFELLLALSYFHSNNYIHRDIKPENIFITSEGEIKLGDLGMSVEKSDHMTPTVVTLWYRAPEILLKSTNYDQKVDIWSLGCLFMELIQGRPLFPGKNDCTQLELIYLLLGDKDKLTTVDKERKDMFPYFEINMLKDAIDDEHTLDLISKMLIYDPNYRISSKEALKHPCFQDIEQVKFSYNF

In the case of `COc1cccc2cc(C(=O)N[C@@H](CC(C)C)C(=O)N[C@H](/C=N/N(C)C(=O)OC(C)(C)C)CC(=O)OC(C)(C)C)oc12`, the figures for the growth inhibition in experiment [1] and in experiment [4] were 67% (active) and 87% (active), respectively. Also, the results for the inhibition in experiment [2] and in experiment [3] were 5% and -8%, respectively. Moreover, the outcome in experiment [5], in experiment [6], in experiment [7] and in experiment [8] was inactive.

Turning to `CCNC(=O)c1cc(S(=O)(=O)N2CCN(c3ccccn3)CC2)cs1`, the growth inhibition in experiment [1] was 94% (active); in experiment [4] it was 97% (active). Besides, the inhibition in experiment [2] was 7%; in experiment [3], 1%. The outcome in experiment [5], in experiment [6], in experiment [7] and in experiment [8] was inactive.

Regarding `Cc1ccccc1C1CCN(C2CCC(NC(=O)/C=C/c3ccc(C(F)(F)F)cc3F)CC2)CC1` (stereo not given), the growth inhibition in experiment [1] was 58% (active); in experiment [4], 99% (active). For the same molecule, the inhibition was 72% (active) in experiment [2] and -2% in experiment [3]. The result in experiment [5], in experiment [6], in experiment [7] and in experiment [8] was inactive.

Regarding `OC(CNc1ccnc(Nc2cccc(Cl)c2)n1)c1ccc(C(F)(F)F)cc1` (stereo not given), the growth inhibition in experiment [1] was 61% (active); in experiment [4], 101% (active). Moreover, the inhibition in experiment [2] was 13%; in experiment [3], 5%. The outcome in experiment [5], in experiment [6], in experiment [7] and in experiment [8] was inactive.

With `NC(=O)c1cccc(C(=O)Nc2cccc(-c3ccc(-c4nc5ccccc5[nH]4)s3)c2)c1`, the growth inhibition in experiment [1] is 69% (active); in experiment [4] it was 95% (active). Also, the inhibition in experiment [2] is 37%; in experiment [3], 1%. Besides, the outcome in experiment [5], in experiment [6], in experiment [7] and in experiment [8] was inactive.

Turning to `CCNc1cc(C(=O)N[C@@H](Cc2ccccc2)[C@H](O)CNC23CCC(CC2)C3)cc(N2CCCCS2(=O)=O)c1`, the results for the growth inhibition in experiment [1] and in experiment [4] were 99% (active) and 97% (active), respectively. Besides, the inhibition is 22% in experiment [2] and -2% in experiment [3]. For the same molecule, the result in experiment [5], in experiment [6], in experiment [7] and in experiment [8] was inactive.

As for `Cc1cccc2[nH]c(-c3cccc(-c4ccc(NC(=O)c5cnc[nH]5)cc4)c3)nc12`, the growth inhibition in experiment [1] was 48%; in experiment [4], 101% (active). The inhibition is 8% in experiment [2] and 3% in experiment [3]. The result in experiment [5], in experiment [6], in experiment [7] and in experiment [8] was inactive.

As to `CCCCN1CCN(Cc2cccc(NC(=O)c3ccc(Cl)c(Cl)c3)c2)CC1`, the growth inhibition in experiment [1] was 24%; in experiment [4] it was 88% (active). Further, the results for the inhibition in experiment [2] and in experiment [3] were 21% and 1%, respectively. The outcome in experiment [5], in experiment [6], in experiment [7] and in experiment [8] was inactive.

Regarding `CCOC(=O)CN1Cc2cc(NCc3ccc4ccc5nc(C)[nH]c(=O)c5c4c3)ccc2C1=O`, the growth inhibition in experiment [1] is 91% (active); in experiment [4], 84% (active). Also, the figures for the inhibition in experiment [2] and in experiment [3] were 40% and 1%, respectively. The outcome in experiment [5], in experiment [6], in experiment [7] and in experiment [8] was inactive.

With `CC(C)COc1ccc(Cl)cc1Cc1ccc(-c2nc3c(F)c(F)ccc3[nH]2)o1`, the growth inhibition in experiment [1] is 85% (active); in experiment [4], 94% (active). In addition, the inhibition in experiment [2] was 26%; in experiment [3], -1%. The result in experiment [5], in experiment [6], in experiment [7] and in experiment [8] was inactive.

For the molecule `CC(C)C(=O)ONC1=NC(C)(C)N(OCCCOc2cc(Cl)c(Cl)cc2Cl)C(N)=N1`, the growth inhibition in experiment [1] is 96% (active); in experiment [4] it was 95% (active). Besides, the results for the inhibition in experiment [2] and in experiment [3] were 64% (active) and -4%, respectively. The result in experiment [5], in experiment [6], in experiment [7] and in experiment [8] was inactive.

For `CCOC(=O)C(CO)NC(=O)c1ccc([N+](=O)[O-])o1` (stereo not given), the values for the growth inhibition in experiment [1] and in experiment [4] were 2% and 96% (active), respectively. Further, the inhibition in experiment [2] is -5%; in experiment [3] it was 8%. The result in experiment [5], in experiment [6], in experiment [7] and in experiment [8] was inactive.

As to `O=C(Nc1ccc(Oc2ccccc2)cc1)N[C@@H](Cc1ccc(O)cc1)C(=O)NC1CCN(Cc2ccc(O)c([N+](=O)[O-])c2)C1` (stereo not given in full), the growth inhibition is -3% in experiment [1] and 101% (active) in experiment [4]. In addition, the inhibition in experiment [2] is -3%; in experiment [3] it was 2%. Further, the result in experiment [5], in experiment [6], in experiment [7] and in experiment [8] was inactive.

With `CC(C)CNCc1ccc(-c2cccc(CNC3CCN(Cc4ccccc4)CC3)c2)cc1`, the growth inhibition is 100% (active) in experiment [1] and 101% (active) in experiment [4]. Moreover, the inhibition in experiment [2] was 34%; in experiment [3] it was -9%. For the same molecule, the result in experiment [5], in experiment [6], in experiment [7] and in experiment [8] was inactive.

`CCNC(=O)Nc1ccc(-c2cccc(-c3nc4c(C)cccc4[nH]3)c2)cc1`: the growth inhibition in experiment [1] is 34%; in experiment [4], 91% (active). Besides, the inhibition in experiment [2] was 16%; in experiment [3], -8%. Also, the outcome in experiment [5], in experiment [6], in experiment [7] and in experiment [8] was inactive.

As for `CCOC(=O)c1ccc(COc2ccc(C)nc2)cc1`, the growth inhibition in experiment [1] is -7%; in experiment [4], 100% (active). Moreover, the inhibition in experiment [2] is 14%; in experiment [3] it was -8%. For the same molecule, the result in experiment [5], in experiment [6], in experiment [7] and in experiment [8] was inactive.

With `Cc1cccc2[nH]c(-c3cccc(-c4cccc(CNCCN5CCNCC5)c4)c3)nc12`, the growth inhibition was 0% in experiment [1] and 90% (active) in experiment [4]. The values for the inhibition in experiment [2] and in experiment [3] were 11% and 1%, respectively. For the same molecule, the result in experiment [5], in experiment [6], in experiment [7] and in experiment [8] was inactive.

As to `O=c1cc(NCc2ccccc2NCc2ccc(Cl)c(Cl)c2)[nH]c2ccccc12`, the growth inhibition in experiment [1] was 98% (active); in experiment [4], 93% (active). In addition, the results for the inhibition in experiment [2] and in experiment [3] were 10% and 3%, respectively. The outcome in experiment [5], in experiment [6], in experiment [7] and in experiment [8] was inactive.

As for `Cc1[nH]c2ccccc2c1C1CCN(CCCCNC(=O)c2ccc(-c3ccc(C#N)cc3)cc2)CC1`, the values for the growth inhibition in experiment [1] and in experiment [4] were 97% (active) and 101% (active), respectively. The figures for the inhibition in experiment [2] and in experiment [3] were 19% and -3%, respectively. Besides, the outcome in experiment [5], in experiment [6], in experiment [7] and in experiment [8] was inactive.

As for `OC(CNc1ccnc(Nc2ccccc2)n1)c1ccc(C(F)(F)F)cc1` (stereo not given), the growth inhibition in experiment [1] was 39%; in experiment [4], 101% (active). Moreover, the inhibition in experiment [2] is 3%; in experiment [3] it was -2%. For the same molecule, the result in experiment [5], in experiment [6], in experiment [7] and in experiment [8] was inactive.

Source of the values: PubChem BioAssay.
